From PubChem BioAssay
Results filed as inconclusive are left out. Active and inactive are the calls of the source.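 How the source made its calls, unless noted: active means percent response above a set limit, the screen-wide mean plus 3 SD (cut at about 130% in these data); inactive means the rest.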

Legend:
[1] = rapamycin-like changes in RPL19A-GFP expression – cell-based, S. cerevisiae, multiplex flow cytometry, primary screen (AID 1862; in the data active means percent of DMSO control GFP below about 86%;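 further: lower values mimic rapamycin by blocking the RPL19A rise seen in DMSO cells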); conditions: S. cerevisiae RPL19A-GFP strain, flow cytometry fluorescence, 3 h; at 10 µM; stronger effect = lower value
[2] = TOR pathway GLN3 branch reporter MEP2-GFP changes – S. cerevisiae, multiplex flow cytometry, primary screen (AID 1867;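 active means GFP response, as percent of the DMSO control, above the screen-wide mean plus 3 SD, about 139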;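 further: median GFP channel fluorescence of barcode-gated MEP2-GFP cells measured by flow cytometry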); conditions: S. cerevisiae MEP2-GFP strain, 3 h, at 10 µM, stronger effect = higher value, 100% means same as DMSO wells
[3] = TOR pathway RTG branch CIT2 reporter changes – S. cerevisiae, GFP fusion, multiplex flow cytometry, primary screen (AID 1870);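 further: barcoded CIT2-GFP strain pooled with four other GFP strains with rapamycin as positive control; median GFP fluorescence per well over plate mean of DMSO wells so 100% = DMSO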; conditions: S. cerevisiae CIT2-GFP expression, 3 h, at 10 µM, stronger effect = higher value
[4] = TOR pathway LAP4-GFP level changes – S. cerevisiae, multiplex flow cytometry, primary screen (AID 1873;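 active means GFP signal, as percent of the solvent control, above the screen mean plus 3 SD, about 149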); conditions: S. cerevisiae LAP4-GFP expression, 3 h, at 10 µM, stronger effect = higher value
[5] = yeast AGP1-GFP level changes, GLN3 branch – cell-based, multiplex flow cytometry, S. cerevisiae, primary screen (AID 1887;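 active means GFP signal above the screen-wide mean plus 3 SD, that is over about 124.5% of the solvent control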;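 further: AGP1-GFP fusion strain of S. cerevisiae within a five-strain barcoded multiplex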); conditions: 3 h, at 10 µM, stronger effect = higher value
[6] = reduced mouse 2C T cell binding to pMHC/ICAM-1 vesicles – MLPCN validation set, flow cytometry, LFA-1/ICAM-1 modulator project, pilot screen (AID 2523;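 active means response below a set limit, under 55% cells CD8-positive and vesicle-bound, and CD8 cells' 90th-percentile brightness under 279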;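 on vesicle binding response: mean PE anti-B7-1 fluorescence of CD8+ cells relative to row control; 100% = QL9-loaded vesicles with DMSO vehicle in the same plate row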); conditions: 2C mouse CD8+ T cells, at 7 µM, stronger effect = lower value; double positive events: measured here: CD8+/vesicle+ event percentage
[7] = molecular target: Integrin beta-1 (Homo sapiens) + Integrin alpha-4 (Homo sapiens) (UniProt P13612+P05556); assay: alpha4beta1 integrin LIBS antibody binding reduction – U937 cells, HUTS-21 mAb, flow cytometry, validation set, VLA-4 allosteric modulator project, pilot screen (AID 2674;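 active means inhibition above 50%, about 3 SD of the validation set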;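 further: antibody binding induced by the VLA-4 ligand LDV present at three times its Kd; 0% = LDV ligand with antibody and no compound and 100% = antibody without LDV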); conditions: HUTS-21 LIBS mAb binding, at 6.7 µM, stronger effect = higher value, binding induced by LDV ligand
[8] = calorie-restriction mimetic ROS inhibitors, yeast – validation compound set, pilot screen (AID 2706;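 active means superoxide response below 65% of plate, a cut near 3 SD across the whole screen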;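 further: yeast exposed to compound for one week at 30 degrees C before staining; 100% = mean of all compound wells on the same plate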); conditions: S. cerevisiae aging, superoxide DHE fluorescence; at 10 µM; stronger effect = lower value
[9] = molecular target: Beta-adrenergic receptor kinase 1 (Homo sapiens) (UniProt P25098); assay: GRK2 binders displacing RNA aptamer, biochemical, validation, human GRK2, bead flow cytometry (AID 488806;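 active means aptamer binding inhibition above 30%, about 3 SD of noise from non-fluorescent compounds; inactive means inhibition at or below 30%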); conditions: bead-bound GRK2, FAM-aptamer displacement, at 10 µM, stronger effect = higher value
[10] = molecular target: Beta-2 adrenergic receptor (Homo sapiens) (UniProt P07550); assay: agonist-induced loss of surface beta2AR – cell-based, FAP fluorogen, flow cytometry, validation set, pilot screen (AID 504459;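 active means percent response above 42, roughly 3 SD of non-fluorescent test compounds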;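 further: agonist-driven loss of surface beta2AR via internalization measured by FAP dye flow cytometry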); conditions: Am2.2-beta2AR cells, at 10 µM, stronger effect = higher value
[11] = molecular target: AP-2 complex subunit beta (Homo sapiens) (UniProt P63010); assay: beta-arrestin/AP2 interaction blockers – biochemical, validation set, GST-AP2 beads, flow cytometry, pilot screen (AID 504541;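 active means inhibition above 54%, about 3 SD of non-fluorescent compounds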;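 further: AP2 carries R879A mutation and is captured from E. coli lysate; bead-bound FITC arrestin peptide fluorescence measuring arrestin peptide binding to AP2; 0% = DMSO wells and 100% = excess unlabeled arrestin peptide control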); conditions: FITC arrestin peptide, at 10 µM, stronger effect = higher value, AP2 beta2 appendage fragment, R879A mutant
[12] = cytosolic pH regulators acting via V-ATPase – S. cerevisiae, pHLuorin, HTS validation (AID 504600; in the data active means response above about 15%;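 further: plate controls were DMSO for no effect and reference compound for full effect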); conditions: V-ATPase proton transport, at 10 µM, stronger effect = higher value
[13] = test system: anti-desmoglein-3 scFv antibody binding to human DSG3; assay: blockers of pathogenic pemphigus antibody–desmoglein-3 binding – biochemical, validation compound set, bead-based, flow cytometry, pilot screen (AID 588368;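 active means binding below the plate cutoff, the plate median minus 3 SD, with a reading above zero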;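 further: signal is the median channel fluorescence of bead-bound GFP antibody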); conditions: Protein G beads, DSG3-Fc, scFv-GFP binding, at 10 µM, stronger effect = lower value
[14] = Nile Red efflux blockade in pump-expressing yeast – validation compound set, multiplex, phenotypic, pilot screen (AID 588506;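 active means efflux inhibition above 0.42, the validation set average plus 4 SD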;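 further: Nile Red retained in cells so higher fluorescence means more efflux inhibition; 0 = negative control wells and 1 = enniatin B 25 µM full block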); conditions: S. cerevisiae pump-expressing triplex, Nile Red efflux flow cytometry; at 10 µM; stronger effect = higher value; the pumps come from Candida albicans
[15] = molecular target: ATP-binding cassette sub-family B member 6 (Homo sapiens) (UniProt Q9NP58); assay: blockers of ABCB6-driven porphyrin uptake – K562-ABCB6 cells, flow cytometry, validation set, pilot screen (AID 588550;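 active means inhibition above the screen-wide mean plus 3 SD, about 51%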;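 further: 0% = DMSO wells and 100% = benzethonium chloride 70 µM positive control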); conditions: K562-ABCB6 porphyrin accumulation, 1 h, at 10 µM, stronger effect = higher value
[16] = AML differentiation inducers, ER-HoxA9 marrow cells – cell-based, GFP/MAC1 double positive, flow cytometry, validation set, primary screen (AID 588685;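 active means differentiation response of at least 50%, scaled between solvent and reference control, from cells with both markers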;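 further: compound exposure lasts four days before antibody staining and flow analysis; 0% = DMSO wells and 100% = 5 µM fulvestrant positive control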); conditions: stronger effect = higher value, normalized: vehicle 0, fulvestrant 100

ATP-binding cassette sub-family B member 6 (Homo sapiens), sequence (Q9NP58 whole entry, looked up): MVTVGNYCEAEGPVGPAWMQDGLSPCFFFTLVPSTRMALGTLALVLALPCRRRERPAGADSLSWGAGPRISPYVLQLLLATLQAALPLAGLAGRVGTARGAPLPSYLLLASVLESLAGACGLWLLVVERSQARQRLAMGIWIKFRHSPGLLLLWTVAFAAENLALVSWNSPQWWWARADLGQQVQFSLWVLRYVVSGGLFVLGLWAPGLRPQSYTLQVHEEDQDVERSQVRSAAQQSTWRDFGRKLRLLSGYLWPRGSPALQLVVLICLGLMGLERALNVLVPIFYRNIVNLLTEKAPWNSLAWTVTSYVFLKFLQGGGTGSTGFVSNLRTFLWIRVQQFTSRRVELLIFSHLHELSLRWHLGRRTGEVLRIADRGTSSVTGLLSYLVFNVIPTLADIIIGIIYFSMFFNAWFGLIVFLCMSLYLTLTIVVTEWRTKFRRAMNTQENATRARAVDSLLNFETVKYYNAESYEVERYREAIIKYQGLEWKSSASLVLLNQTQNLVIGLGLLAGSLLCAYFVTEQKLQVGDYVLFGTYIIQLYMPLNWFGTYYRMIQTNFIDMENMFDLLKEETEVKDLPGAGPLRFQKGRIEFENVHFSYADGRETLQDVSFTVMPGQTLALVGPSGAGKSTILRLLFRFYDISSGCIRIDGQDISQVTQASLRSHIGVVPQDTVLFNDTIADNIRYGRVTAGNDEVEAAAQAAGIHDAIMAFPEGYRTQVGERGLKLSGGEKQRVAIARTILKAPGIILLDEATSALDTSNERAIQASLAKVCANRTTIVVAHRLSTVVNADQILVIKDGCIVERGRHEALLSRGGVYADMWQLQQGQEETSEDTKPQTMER
Beta-2 adrenergic receptor (Homo sapiens), sequence (P07550 whole entry, looked up): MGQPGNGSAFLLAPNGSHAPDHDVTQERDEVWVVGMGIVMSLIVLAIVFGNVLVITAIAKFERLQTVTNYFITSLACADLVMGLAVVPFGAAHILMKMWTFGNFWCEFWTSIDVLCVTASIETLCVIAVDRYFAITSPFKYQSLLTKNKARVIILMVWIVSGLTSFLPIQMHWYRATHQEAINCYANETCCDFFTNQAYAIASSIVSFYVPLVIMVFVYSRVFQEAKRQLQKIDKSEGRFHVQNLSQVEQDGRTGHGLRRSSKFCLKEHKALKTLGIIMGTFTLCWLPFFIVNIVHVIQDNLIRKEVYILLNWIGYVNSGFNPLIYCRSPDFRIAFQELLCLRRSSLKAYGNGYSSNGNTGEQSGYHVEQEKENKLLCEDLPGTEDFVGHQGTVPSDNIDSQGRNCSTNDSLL
Integrin beta-1 (Homo sapiens) + Integrin alpha-4 (Homo sapiens), sequence (P05556 whole entry, looked up): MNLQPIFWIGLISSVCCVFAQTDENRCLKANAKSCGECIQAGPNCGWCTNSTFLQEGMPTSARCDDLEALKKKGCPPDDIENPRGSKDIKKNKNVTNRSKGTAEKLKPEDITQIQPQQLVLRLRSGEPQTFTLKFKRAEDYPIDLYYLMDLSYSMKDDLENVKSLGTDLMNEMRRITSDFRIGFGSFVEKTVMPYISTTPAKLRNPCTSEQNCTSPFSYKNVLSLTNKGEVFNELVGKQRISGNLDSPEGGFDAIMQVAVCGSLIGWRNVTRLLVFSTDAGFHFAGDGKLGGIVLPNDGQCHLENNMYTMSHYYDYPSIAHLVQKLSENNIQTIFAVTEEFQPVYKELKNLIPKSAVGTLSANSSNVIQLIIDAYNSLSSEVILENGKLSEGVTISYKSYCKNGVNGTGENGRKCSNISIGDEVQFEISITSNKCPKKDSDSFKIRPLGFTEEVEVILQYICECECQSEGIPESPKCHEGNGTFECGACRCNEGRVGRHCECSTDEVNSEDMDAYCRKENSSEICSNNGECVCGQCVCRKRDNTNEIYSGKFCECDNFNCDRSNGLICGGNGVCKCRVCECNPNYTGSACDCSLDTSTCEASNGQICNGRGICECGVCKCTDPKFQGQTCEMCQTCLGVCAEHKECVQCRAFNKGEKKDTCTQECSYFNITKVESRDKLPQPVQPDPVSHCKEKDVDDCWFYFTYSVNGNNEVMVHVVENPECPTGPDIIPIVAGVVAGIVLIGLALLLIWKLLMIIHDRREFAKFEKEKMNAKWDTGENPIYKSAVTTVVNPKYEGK
Integrin beta-1 (Homo sapiens) + Integrin alpha-4 (Homo sapiens), sequence (P13612 whole entry, looked up): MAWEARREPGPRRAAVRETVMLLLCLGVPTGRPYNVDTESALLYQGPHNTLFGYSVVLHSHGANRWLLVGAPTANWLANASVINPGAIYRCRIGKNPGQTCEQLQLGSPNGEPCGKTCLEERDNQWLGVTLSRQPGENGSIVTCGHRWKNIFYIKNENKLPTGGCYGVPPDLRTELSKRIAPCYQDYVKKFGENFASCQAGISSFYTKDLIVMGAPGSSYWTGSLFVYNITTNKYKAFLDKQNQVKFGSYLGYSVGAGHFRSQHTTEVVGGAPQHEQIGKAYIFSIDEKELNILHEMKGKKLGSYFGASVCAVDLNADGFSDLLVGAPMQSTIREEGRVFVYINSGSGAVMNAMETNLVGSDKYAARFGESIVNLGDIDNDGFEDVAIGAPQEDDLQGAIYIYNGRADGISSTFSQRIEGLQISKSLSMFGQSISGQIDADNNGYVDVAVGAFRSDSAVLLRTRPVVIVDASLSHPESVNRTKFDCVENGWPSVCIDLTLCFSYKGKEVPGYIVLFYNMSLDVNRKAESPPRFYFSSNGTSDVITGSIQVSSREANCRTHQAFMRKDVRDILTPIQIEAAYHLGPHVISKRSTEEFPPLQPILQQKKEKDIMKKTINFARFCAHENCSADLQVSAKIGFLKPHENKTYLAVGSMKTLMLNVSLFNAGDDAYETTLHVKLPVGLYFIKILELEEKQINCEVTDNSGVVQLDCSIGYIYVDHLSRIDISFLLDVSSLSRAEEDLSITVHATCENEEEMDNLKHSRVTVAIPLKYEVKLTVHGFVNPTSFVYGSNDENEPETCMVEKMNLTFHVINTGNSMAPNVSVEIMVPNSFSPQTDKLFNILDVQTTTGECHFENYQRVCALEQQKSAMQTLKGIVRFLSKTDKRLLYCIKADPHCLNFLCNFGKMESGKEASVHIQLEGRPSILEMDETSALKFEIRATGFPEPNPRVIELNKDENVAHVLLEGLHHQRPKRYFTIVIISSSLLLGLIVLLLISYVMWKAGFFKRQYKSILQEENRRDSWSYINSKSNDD
Beta-adrenergic receptor kinase 1 (Homo sapiens), sequence (P25098 whole entry, looked up): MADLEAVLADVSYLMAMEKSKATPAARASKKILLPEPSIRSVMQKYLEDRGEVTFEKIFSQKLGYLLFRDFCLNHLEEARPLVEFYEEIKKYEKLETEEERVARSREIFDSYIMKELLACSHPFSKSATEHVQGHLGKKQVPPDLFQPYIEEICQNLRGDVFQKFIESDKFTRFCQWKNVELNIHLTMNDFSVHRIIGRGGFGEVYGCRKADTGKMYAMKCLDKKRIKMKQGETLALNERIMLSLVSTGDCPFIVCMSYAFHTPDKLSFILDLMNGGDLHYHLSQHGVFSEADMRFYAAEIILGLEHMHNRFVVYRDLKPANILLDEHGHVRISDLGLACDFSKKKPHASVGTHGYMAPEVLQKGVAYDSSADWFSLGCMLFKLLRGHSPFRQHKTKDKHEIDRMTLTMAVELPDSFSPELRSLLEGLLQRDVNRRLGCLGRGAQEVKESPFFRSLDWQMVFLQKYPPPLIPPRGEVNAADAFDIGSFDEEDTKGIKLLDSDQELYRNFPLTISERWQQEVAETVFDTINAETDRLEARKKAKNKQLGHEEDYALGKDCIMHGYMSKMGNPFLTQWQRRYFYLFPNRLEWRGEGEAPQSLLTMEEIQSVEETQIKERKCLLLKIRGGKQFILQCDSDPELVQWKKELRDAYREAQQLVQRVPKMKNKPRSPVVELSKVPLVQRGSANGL
AP-2 complex subunit beta (Homo sapiens), sequence (P63010 whole entry, looked up, the tested form may be a part, one chain of several): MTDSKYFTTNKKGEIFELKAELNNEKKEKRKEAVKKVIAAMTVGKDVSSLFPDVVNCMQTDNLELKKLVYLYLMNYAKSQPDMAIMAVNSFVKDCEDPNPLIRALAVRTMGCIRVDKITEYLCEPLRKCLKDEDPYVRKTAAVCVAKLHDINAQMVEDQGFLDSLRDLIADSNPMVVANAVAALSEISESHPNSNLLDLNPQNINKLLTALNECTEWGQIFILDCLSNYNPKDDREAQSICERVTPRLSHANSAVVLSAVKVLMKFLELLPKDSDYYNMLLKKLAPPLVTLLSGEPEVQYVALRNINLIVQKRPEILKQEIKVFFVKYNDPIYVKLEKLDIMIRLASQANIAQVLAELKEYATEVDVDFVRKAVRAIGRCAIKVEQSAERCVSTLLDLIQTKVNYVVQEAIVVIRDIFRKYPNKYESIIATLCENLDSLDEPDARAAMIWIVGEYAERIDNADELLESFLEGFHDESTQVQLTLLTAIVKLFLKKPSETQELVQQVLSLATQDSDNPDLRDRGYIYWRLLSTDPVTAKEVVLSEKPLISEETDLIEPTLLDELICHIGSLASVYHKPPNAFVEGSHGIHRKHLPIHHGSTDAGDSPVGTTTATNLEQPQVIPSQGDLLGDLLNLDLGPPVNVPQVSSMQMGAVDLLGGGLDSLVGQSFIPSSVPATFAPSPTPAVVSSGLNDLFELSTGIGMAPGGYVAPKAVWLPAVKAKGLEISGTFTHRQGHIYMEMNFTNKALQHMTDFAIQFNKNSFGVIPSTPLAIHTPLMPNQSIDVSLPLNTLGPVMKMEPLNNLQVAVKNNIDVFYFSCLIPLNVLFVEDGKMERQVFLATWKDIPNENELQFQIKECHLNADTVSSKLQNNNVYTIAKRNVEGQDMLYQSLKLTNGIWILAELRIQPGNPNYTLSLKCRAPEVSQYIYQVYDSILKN

SMILES	percent of DMSO control GFP [1]	GFP response vs DMSO [2]	percent response of DMSO control [3]	GFP response vs DMSO [4]	GFP response, % of DMSO [5]	double positive events [6] [%]	vesicle binding response [6]	inhibition [7]	superoxide response (% of plate) [8]	aptamer binding inhibition [9]	response [10]	inhibition [11]	response [12]	binding (% of control) [13]	efflux inhibition (fraction of control) [14]	inhibition [15]	differentiation response [16]
Cc1cc(O)c(C(=O)Cc2csc(C)n2)c(O)c1	102% (inactive)	109% (inactive)	98.2% (inactive)	112% (inactive)	96.1% (inactive)	56.7	15.7% (inactive)	1.12% (inactive)	104% (inactive)	5% (inactive)	2.72% (inactive)	6.62% (inactive)	-0.65% (inactive)	99.5% (inactive)	0.46 (active)	2% (inactive)	6.49% (inactive)
COc1cc(CC(=O)NCCc2ccc(S(N)(=O)=O)cc2)cc(OC)c1OC	104% (inactive)	103% (inactive)	102% (inactive)	114% (inactive)	111% (inactive)	66.9	177% (inactive)	1.44% (inactive)	95.2% (inactive)	-4% (inactive)	-8.65% (inactive)	-9.64% (inactive)	0.1% (inactive)	114% (inactive)	-0.04 (inactive)	4% (inactive)	0.92% (inactive)
O=C(O)Cc1ccc(O)c(F)c1	91.5% (inactive)	135% (inactive)	101% (inactive)	80.9% (inactive)	91% (inactive)	61.7	175% (inactive)	-9.06% (inactive)	111% (inactive)	4% (inactive)	-7.58% (inactive)	5.41% (inactive)	1.04% (inactive)	100% (inactive)	0.19 (inactive)	10% (inactive)	-4.09% (inactive)
COc1ccc(NC(=O)N2CCCCC2c2cccnc2)cc1 (stereo not drawn)	98.9% (inactive)	105% (inactive)	99% (inactive)	109% (inactive)	105% (inactive)	59.7	454% (inactive)	7.4% (inactive)	116% (inactive)	7% (inactive)	-25.6% (inactive)	0.21% (inactive)	3.03% (inactive)	103% (inactive)	0 (inactive)	-2% (inactive)	-18.8% (inactive)
O=C(O)CCCc1ccccc1	104% (inactive)	96.2% (inactive)	115% (inactive)	76.9% (inactive)	99.7% (inactive)	61.7	264% (inactive)	-4.6% (inactive)	107% (inactive)	5% (inactive)	-7.69% (inactive)	-6% (inactive)	2.2% (inactive)	96.1% (inactive)	0.02 (inactive)	19% (inactive)	0.24% (inactive)
Cc1cccc(C)c1NC(=O)C1CCCCN1C (stereo not drawn)	102% (inactive)	104% (inactive)	97.8% (inactive)	90.1% (inactive)	97% (inactive)	62.6	92.5% (inactive)	-4.6% (inactive)	104% (inactive)	5% (inactive)	10.4% (inactive)	15.4% (inactive)	0.17% (inactive)	98.2% (inactive)	-0.01 (inactive)	1% (inactive)	-1.71% (inactive)
CC(N=C(NC#N)Nc1ccncc1)C(C)(C)C (stereo not drawn)	102% (inactive)	103% (inactive)	103% (inactive)	99.1% (inactive)	100% (inactive)	59.1	97.4% (inactive)	5.61% (inactive)	104% (inactive)	3% (inactive)	-2.47% (inactive)	0.53% (inactive)	-9.1% (inactive)	101% (inactive)	0.09 (inactive)	-10% (inactive)	-1.65% (inactive)
CC12CN3CC(C)(CN(C1)C3c1ccc(Br)cc1O)C2 (stereo not drawn)	101% (inactive)	108% (inactive)	108% (inactive)	123% (inactive)	106% (inactive)	57.2	197% (inactive)	6.55% (inactive)	127% (inactive)	-3% (inactive)	-11.7% (inactive)	-45.4% (inactive)	19% (active)	103% (inactive)	0.21 (inactive)	-1% (inactive)	2.89% (inactive)
CC(C)C(=O)Nc1c(O)c2ccccc2[nH]c1=O	95.6% (inactive)	91.9% (inactive)	93.9% (inactive)	151% (active)	96.6% (inactive)	62	220% (inactive)	6.4% (inactive)	111% (inactive)	0% (inactive)	7.52% (inactive)	-0.19% (inactive)	-4.44% (inactive)	96.6% (inactive)	0.15 (inactive)	11% (inactive)	-4% (inactive)
O=C(N/N=C/c1ccc([N+](=O)[O-])o1)c1ccc(O)cc1	103% (inactive)	118% (inactive)	112% (inactive)	77.6% (inactive)	97.5% (inactive)	47.6	209% (inactive)	-21.7% (inactive)	136% (inactive)	-1% (inactive)	-5.96% (inactive)	-8.31% (inactive)	4% (inactive)	110% (inactive)	0.12 (inactive)	8% (inactive)	14.7% (inactive)
CN1/C(=C\C=Nc2ccccc2)C(C)(C)c2ccccc21	102% (inactive)	102% (inactive)	98.3% (inactive)	103% (inactive)	113% (inactive)	61.9	196% (inactive)	–	101% (inactive)	-1% (inactive)	-50.9% (inactive)	11.8% (inactive)	0.09% (inactive)	116% (inactive)	0 (inactive)	–	2.89% (inactive)
CCOCC(=O)Nc1ccccc1C(=O)N1CCOCC1	97% (inactive)	130% (inactive)	114% (inactive)	88.6% (inactive)	87.7% (inactive)	67.2	182% (inactive)	-2.27% (inactive)	96.8% (inactive)	6% (inactive)	2.34% (inactive)	14.3% (inactive)	-3.44% (inactive)	100% (inactive)	0.23 (inactive)	–	0% (inactive)
CCOC(=O)C1=C(N)Oc2c(c(=O)[nH]c3ccccc23)C1c1ccccc1 (stereo not drawn)	100% (inactive)	106% (inactive)	91% (inactive)	112% (inactive)	107% (inactive)	57.2	179% (inactive)	0.94% (inactive)	103% (inactive)	6% (inactive)	3.69% (inactive)	1.81% (inactive)	1.75% (inactive)	104% (inactive)	0.01 (inactive)	7% (inactive)	-0.8% (inactive)
CC(C)(C)OC(=O)N1CC(O)CC1C(=O)OCC(=O)c1ccc(Cl)cc1 (stereo not drawn)	105% (inactive)	98.3% (inactive)	113% (inactive)	90.7% (inactive)	105% (inactive)	61.3	222% (inactive)	2.66% (inactive)	105% (inactive)	0% (inactive)	-16.2% (inactive)	-13.3% (inactive)	2.73% (inactive)	98.2% (inactive)	0.14 (inactive)	-6% (inactive)	8.06% (inactive)
COc1ccc2[nH]c(=O)c3c(c2c1)OC(C)(C)C=C3	93.7% (inactive)	105% (inactive)	89.1% (inactive)	119% (inactive)	95.1% (inactive)	59.1	88% (inactive)	-3.16% (inactive)	99.1% (inactive)	4% (inactive)	5.61% (inactive)	-1.86% (inactive)	2.4% (inactive)	101% (inactive)	0.08 (inactive)	6% (inactive)	8.8% (inactive)
O=C(Nc1ncc2c(n1)CC(c1ccco1)CC2=O)c1ccco1 (stereo not drawn)	93.9% (inactive)	113% (inactive)	95.8% (inactive)	132% (inactive)	95.7% (inactive)	55	187% (inactive)	-11.3% (inactive)	102% (inactive)	6% (inactive)	-16% (inactive)	1.11% (inactive)	-0.72% (inactive)	99.1% (inactive)	0.01 (inactive)	1% (inactive)	-18.4% (inactive)
Cc1oncc1C(=O)Nc1ccc(C(F)(F)F)cc1	95.7% (inactive)	98.6% (inactive)	101% (inactive)	124% (inactive)	105% (inactive)	57.4	171% (inactive)	3.99% (inactive)	101% (inactive)	10% (inactive)	-21.8% (inactive)	-2.96% (inactive)	6.73% (inactive)	96% (inactive)	-0.04 (inactive)	-7% (inactive)	-4.99% (inactive)
CC12CC(c3ccccc3O1)C(C(=O)N1CCOCC1)C(=O)N2 (stereo not drawn)	100% (inactive)	103% (inactive)	101% (inactive)	85.2% (inactive)	101% (inactive)	60.3	53.4% (inactive)	2.55% (inactive)	107% (inactive)	6% (inactive)	6.73% (inactive)	-22.1% (inactive)	0.44% (inactive)	103% (inactive)	-0.34 (inactive)	8% (inactive)	-1.88% (inactive)
